Experimental data as given in the supplement of paper PMC12819154, “High-throughput peptide-centric local stability assay extends protein–ligand identification to membrane proteins, tissues and bacteria” (Nature Structural & Molecular Biology, 2025).

Compound: Nc1ncnc2c1ncn2[C@@H]1O[C@H](COP(=O)(O)OP(=O)(O)OP(=O)(O)O)[C@@H](O)[C@H]1O [adenosine 5'-triphosphate]
Assay: log2 fold change of tryptic peptide abundance, ligand vs vehicle (limited proteolysis) (log2 ratio); higher = more trypsin-susceptible (destabilized)
Conditions: ligand concentration: 5 mM; sample: E. coli desalted lysate; replicate design: treated before aliquoting
Experimental: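 HT-PELSA: desalted E. coli K-12 BW25113 lysate (with 12 mM MgCl2) incubated with 5 mM ATP (pH 7) or water for 30 min at 25 C, then a 4 min trypsin pulse at 22 C. Peptides were quantified by DIA-MS (4 replicates). Value is the peptide log2 fold change (treated/control); negative = stabilized. Scale: negative = ligand-stabilized region.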
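Also: lysate desalted by size exclusion to strip endogenous ATP, peptide intensities built from DIA-NN precursor signals, and peptides missing any value discarded before comparison.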

Target	log2 fold change
UniProt P77272 (peptide sequence: LRLGVHDSSLVDPNIK, peptide start residue: 33)	0.714
UniProt P07821 (peptide sequence: TLLHPLSLTFPAGK, peptide start residue: 25)	-1.16
UniProt P15005 (peptide sequence: LAYLLTGEK, peptide start residue: 214)	-1.01
UniProt P16676 (peptide sequence: LYNGDER, peptide start residue: 345)	0.414
UniProt P33667 (peptide sequence: MIGSNHLPECLR, peptide start residue: 220)	0.32
UniProt P23305 (peptide sequence: DLGLAGASLR, peptide start residue: 115)	0.488
UniProt P24240 (peptide sequence: YGFVFVDRDDAGNGTLTR, peptide start residue: 436)	-0.866
UniProt P06149 (peptide sequence: VRDIEADTPAR, peptide start residue: 232)	-1.35
UniProt P06987 (peptide sequence: VGDLSTEMIEHFFR, peptide start residue: 290)	-1.32
UniProt P71298 (peptide sequence: QNRPTVTAHAYR, peptide start residue: 218)	-1.54
UniProt P52108 (peptide sequence: KKLLDNAAEPYR, peptide start residue: 211)	0.266
UniProt P11553 (peptide sequence: AQIHYQYR, peptide start residue: 451)	0.93
UniProt P0A9L3 (peptide sequence: VINQGEGAIPARTDR, peptide start residue: 108)	0.513
UniProt P23894 (peptide sequence: SVGGEVIEQPR, peptide start residue: 61)	2.55
UniProt P00509 (peptide sequence: VWVSNPSWPNHK, peptide start residue: 123)	-1.24
UniProt Q06065 (peptide sequence: FSSENQR, peptide start residue: 334)	-2.8
UniProt P75958 (peptide sequence: GVADALK, peptide start residue: 153)	-0.59
UniProt P76222 (peptide sequence: LLAVADWR, peptide start residue: 97)	-0.698
UniProt P15640 (peptide sequence: TSEWDER, peptide start residue: 323)	-1.28
UniProt P37902 (peptide sequence: ALFKEPNDKALN, peptide start residue: 291)	1.12

Target	log2 fold change
UniProt Q46857 (peptide sequence: DLADKYGK, peptide start residue: 204)	-0.885
UniProt P00760 (peptide sequence: LKSAASLNSR, peptide start residue: 113)	0.367
UniProt P0C0T5 (peptide sequence: WTSAQLLRPQALDLVSR, peptide start residue: 130)	0.388
UniProt P37028 (peptide sequence: IVALKPDLVIAWR, peptide start residue: 74)	0.465
UniProt P31470 (peptide sequence: EGEGVTITNLR, peptide start residue: 74)	-0.324
UniProt P15373 (peptide sequence: SHAVLTTESK, peptide start residue: 7)	-0.194
UniProt P25740 (peptide sequence: HYAAFER, peptide start residue: 123)	-0.355
UniProt P43672 (peptide sequence: LMLGQLQADSGR, peptide start residue: 364)	-0.906
UniProt P08390 (peptide sequence: AVDALAGQSAK, peptide start residue: 168)	0.237
UniProt P0C0L2 (peptide sequence: GQAHWEGDIKR, peptide start residue: 7)	-0.717
UniProt P75767 (peptide sequence: VLSSLSSLGSR, peptide start residue: 24)	-1.19
UniProt P00959 (peptide sequence: HTIMVANLAPRK, peptide start residue: 630)	-0.728
UniProt P77258 (peptide sequence: DENGQAIR, peptide start residue: 136)	-0.737
UniProt Q46855 (peptide sequence: VGYESASQFSR, peptide start residue: 285)	0.235
UniProt Q47146 (peptide sequence: GITLPSNSTGGVK, peptide start residue: 375)	-0.706
UniProt P24232 (peptide sequence: MFTHNPELKEIFNMSNQR, peptide start residue: 32)	-1.5
UniProt P69829 (peptide sequence: EKMGSTGIGNGIAIPHGKLEEDTLR, peptide start residue: 58)	0.37
UniProt P09323 (peptide sequence: AIDACITR, peptide start residue: 408)	0.593
UniProt P06999 (peptide sequence: IYAYLSR, peptide start residue: 303)	-2.25
UniProt P06709 (peptide sequence: VKWPNDLYLQDR, peptide start residue: 171)	-0.523
